About 7,900 targets were measured; listed, in parts, are those with a hit and a random draw of the rest. About 0.6% of all pairs of compound and target were hits. A number with no mark means an inactive call.
compound: CC(C)C[C@@H](C=O)NC(=O)[C@H](CC(C)C)NC(=O)[C@H](CC(C)C)NC(=O)OCc1ccccc1; assay: log2 fold change, soluble protein after heating vs DMSO (PISA); higher = thermal stabilisation; K562 cells, 10 uM, 30 min; active = over 0.2 and 3.5 SD of the protein, either way, in both replicates (recomputed)
In short: (§1)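 K562 cells at 2×10^6 cells/mL were treated for 30 min with 10 μM compound, and aliquots were heated for 3 min over 48°C-58°C before pooling. Extraction used PBS with 0.5% NP-40 at 4°C, and soluble protein was the supernatant after 21,000xg for 90 min, measured by TMTpro 16plex LC-MS/MS with channel sums equalised. Thermal stability values, relative to control samples and from duplicates, are log2 fold changes.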

UniProt P60842, sequence (P60842 whole entry, looked up): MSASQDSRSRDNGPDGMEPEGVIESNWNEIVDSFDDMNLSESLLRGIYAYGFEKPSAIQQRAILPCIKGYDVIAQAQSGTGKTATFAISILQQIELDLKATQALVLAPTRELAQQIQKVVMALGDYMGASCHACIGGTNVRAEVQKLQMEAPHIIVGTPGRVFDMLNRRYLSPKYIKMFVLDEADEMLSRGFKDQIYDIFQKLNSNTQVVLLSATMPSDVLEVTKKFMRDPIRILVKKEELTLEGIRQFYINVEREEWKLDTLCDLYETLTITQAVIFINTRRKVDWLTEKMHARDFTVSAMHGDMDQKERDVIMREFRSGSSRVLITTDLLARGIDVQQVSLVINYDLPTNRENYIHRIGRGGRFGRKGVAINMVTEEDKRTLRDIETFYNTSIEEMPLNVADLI
UniProt Q6UX04, sequence (Q6UX04 whole entry, looked up): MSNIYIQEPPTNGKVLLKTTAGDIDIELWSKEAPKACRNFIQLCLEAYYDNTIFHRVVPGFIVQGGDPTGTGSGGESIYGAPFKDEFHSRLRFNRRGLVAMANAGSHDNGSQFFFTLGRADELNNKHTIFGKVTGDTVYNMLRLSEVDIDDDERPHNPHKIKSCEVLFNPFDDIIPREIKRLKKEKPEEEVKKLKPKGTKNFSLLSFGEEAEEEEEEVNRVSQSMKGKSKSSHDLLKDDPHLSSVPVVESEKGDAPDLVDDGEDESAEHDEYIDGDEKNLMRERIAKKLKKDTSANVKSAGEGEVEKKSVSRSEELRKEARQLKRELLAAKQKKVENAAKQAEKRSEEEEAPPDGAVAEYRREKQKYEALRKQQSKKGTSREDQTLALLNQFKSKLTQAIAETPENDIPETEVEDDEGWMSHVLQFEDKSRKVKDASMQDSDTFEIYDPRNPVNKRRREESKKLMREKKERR
UniProt Q96E09, sequence (Q96E09 whole entry, looked up): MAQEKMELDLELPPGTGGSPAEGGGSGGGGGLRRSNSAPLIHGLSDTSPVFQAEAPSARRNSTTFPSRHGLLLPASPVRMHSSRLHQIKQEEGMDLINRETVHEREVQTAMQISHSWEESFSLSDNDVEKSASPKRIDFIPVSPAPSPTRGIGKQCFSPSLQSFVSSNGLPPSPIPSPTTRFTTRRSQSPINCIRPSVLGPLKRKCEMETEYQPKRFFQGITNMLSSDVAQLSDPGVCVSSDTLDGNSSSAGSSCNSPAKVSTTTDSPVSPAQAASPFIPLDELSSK
UniProt Q15075, sequence (Q15075 whole entry, looked up): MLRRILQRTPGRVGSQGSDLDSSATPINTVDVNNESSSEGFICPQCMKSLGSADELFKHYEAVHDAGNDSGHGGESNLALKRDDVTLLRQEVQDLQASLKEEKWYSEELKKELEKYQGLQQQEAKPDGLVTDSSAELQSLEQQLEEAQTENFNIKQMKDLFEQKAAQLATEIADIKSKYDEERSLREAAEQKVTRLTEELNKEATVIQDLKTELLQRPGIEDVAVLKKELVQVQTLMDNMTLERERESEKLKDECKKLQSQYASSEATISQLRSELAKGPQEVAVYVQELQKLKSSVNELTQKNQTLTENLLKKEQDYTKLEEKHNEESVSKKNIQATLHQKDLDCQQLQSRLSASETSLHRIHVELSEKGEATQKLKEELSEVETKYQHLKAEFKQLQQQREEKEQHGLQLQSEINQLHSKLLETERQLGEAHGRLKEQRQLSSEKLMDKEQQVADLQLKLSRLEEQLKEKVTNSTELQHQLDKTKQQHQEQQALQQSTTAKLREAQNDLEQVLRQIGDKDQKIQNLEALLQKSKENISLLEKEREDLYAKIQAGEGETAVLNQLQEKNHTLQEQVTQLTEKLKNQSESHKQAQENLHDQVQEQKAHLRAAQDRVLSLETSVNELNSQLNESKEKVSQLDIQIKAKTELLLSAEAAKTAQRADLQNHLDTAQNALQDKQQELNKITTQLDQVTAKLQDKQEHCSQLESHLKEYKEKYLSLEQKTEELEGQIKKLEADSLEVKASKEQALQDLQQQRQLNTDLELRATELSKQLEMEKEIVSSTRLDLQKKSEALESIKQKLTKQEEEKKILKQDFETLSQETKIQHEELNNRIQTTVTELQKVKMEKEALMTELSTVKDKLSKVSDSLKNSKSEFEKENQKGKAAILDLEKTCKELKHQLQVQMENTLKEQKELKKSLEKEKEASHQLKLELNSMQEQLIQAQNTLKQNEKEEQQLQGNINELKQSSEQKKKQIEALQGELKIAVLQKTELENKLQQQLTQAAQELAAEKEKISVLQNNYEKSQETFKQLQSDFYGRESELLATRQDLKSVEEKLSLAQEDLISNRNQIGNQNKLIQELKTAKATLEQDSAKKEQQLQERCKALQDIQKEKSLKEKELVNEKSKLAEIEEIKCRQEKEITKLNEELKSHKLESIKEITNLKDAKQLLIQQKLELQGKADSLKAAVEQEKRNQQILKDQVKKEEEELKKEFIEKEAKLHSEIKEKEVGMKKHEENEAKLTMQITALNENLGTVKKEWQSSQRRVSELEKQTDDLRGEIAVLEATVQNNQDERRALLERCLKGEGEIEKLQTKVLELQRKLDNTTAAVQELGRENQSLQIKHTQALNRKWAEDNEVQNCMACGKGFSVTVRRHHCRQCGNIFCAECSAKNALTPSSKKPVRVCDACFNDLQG
UniProt Q14203, sequence (Q14203 whole entry, looked up): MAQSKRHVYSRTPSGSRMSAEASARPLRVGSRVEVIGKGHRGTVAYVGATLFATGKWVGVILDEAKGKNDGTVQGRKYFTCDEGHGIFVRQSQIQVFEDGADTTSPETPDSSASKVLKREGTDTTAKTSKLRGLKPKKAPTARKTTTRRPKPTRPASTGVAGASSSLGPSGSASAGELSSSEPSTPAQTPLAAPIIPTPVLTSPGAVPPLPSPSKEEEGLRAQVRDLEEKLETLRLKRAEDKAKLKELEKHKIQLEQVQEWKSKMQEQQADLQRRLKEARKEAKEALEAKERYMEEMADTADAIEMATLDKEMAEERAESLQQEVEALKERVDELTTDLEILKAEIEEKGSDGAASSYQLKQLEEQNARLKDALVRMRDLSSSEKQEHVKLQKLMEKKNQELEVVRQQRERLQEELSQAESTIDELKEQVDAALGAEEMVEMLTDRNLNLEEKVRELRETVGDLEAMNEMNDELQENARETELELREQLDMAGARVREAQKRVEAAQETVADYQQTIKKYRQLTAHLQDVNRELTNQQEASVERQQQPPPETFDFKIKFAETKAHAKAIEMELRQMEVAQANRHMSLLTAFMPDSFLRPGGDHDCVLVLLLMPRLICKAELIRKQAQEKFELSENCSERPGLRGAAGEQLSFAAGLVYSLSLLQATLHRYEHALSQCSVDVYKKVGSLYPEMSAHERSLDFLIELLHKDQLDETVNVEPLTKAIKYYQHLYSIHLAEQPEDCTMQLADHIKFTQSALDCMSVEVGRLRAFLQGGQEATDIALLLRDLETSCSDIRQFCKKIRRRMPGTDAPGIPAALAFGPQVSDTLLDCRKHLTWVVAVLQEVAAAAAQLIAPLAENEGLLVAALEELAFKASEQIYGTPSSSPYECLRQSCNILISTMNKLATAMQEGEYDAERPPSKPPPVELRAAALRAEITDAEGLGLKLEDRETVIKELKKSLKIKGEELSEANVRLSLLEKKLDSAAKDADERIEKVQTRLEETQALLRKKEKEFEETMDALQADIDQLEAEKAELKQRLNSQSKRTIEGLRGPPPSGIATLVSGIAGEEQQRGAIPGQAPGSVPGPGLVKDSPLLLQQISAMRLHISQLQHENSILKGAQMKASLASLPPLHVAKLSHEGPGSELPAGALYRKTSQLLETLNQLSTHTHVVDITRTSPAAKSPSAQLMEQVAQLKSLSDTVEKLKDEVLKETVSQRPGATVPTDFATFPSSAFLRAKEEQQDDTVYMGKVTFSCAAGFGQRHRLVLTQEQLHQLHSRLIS
UniProt O60573, sequence (O60573 whole entry, looked up): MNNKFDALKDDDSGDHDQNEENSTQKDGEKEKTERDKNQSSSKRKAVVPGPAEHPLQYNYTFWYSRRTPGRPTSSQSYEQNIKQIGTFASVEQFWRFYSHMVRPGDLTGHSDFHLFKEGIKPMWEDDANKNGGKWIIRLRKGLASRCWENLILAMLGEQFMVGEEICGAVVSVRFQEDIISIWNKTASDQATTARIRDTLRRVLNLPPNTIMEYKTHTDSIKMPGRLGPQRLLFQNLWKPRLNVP
UniProt Q16850, sequence (Q16850 whole entry, looked up): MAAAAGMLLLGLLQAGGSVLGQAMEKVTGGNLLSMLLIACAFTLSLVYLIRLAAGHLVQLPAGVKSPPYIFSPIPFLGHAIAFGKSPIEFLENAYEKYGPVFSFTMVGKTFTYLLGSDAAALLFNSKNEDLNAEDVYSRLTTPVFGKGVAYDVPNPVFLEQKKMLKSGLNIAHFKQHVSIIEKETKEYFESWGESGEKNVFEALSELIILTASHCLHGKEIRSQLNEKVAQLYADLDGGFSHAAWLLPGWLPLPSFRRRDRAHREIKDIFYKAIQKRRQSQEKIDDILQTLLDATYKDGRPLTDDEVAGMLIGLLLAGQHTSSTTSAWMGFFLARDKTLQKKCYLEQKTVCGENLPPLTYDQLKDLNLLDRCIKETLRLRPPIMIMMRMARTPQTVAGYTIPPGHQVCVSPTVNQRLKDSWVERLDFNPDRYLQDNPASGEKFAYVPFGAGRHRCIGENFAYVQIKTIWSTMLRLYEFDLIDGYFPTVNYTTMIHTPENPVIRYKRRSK
UniProt O75822, sequence (O75822 whole entry, looked up): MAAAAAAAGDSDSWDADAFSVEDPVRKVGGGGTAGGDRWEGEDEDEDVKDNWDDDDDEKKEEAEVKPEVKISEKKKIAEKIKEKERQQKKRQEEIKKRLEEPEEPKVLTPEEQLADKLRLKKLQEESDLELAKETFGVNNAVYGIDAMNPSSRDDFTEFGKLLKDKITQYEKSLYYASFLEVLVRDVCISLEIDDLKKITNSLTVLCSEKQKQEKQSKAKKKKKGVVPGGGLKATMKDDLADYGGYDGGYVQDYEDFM
UniProt Q96DA6, sequence (Q96DA6 whole entry, looked up): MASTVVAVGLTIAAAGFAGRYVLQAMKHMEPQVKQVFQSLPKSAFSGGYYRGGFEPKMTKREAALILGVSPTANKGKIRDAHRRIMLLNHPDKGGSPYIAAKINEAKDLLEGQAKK

With EOGT (UniProt Q5NDL2) as the target, how does the log2 fold change read?
Its log2 fold change is 0.026.

How did the log2 fold change turn out when CUEDC2 (UniProt Q9H467) was run?
The log2 fold change was 0.198.

How did the log2 fold change turn out when DDX5 (UniProt P17844) was run?
The log2 fold change was 0.069.

EIF4E2 (UniProt O60573) was tested. Which log2 fold change did it give?
Its log2 fold change is 0.118.

ERLIN1 (UniProt O75477) was tested. Which log2 fold change did it give?
The log2 fold change was -0.007.

Which log2 fold change does the source give for EEF1AKNMT (UniProt Q8N6R0) here?
Its log2 fold change is 0.127.

How did the log2 fold change turn out when EIF4A1 (UniProt P60842) was run?
Its log2 fold change is -0.001.

How did the log2 fold change turn out when DCTPP1 (UniProt Q9H773) was run?
Its log2 fold change is -0.105.

DNAJB12 (UniProt Q9NXW2) was tested. Which log2 fold change did it give?
Its log2 fold change is 0.076.

DDX4 (UniProt Q9NQI0) was tested. Which log2 fold change did it give?
Its log2 fold change is 0.239.

For EXOC2 (UniProt Q96KP1), which log2 fold change is on record?
The log2 fold change was 0.027.

How did the log2 fold change turn out when DMAC1 (UniProt Q96GE9) was run?
The log2 fold change was 0.067.

How did the log2 fold change turn out when EEA1 (UniProt Q15075) was run?
Its log2 fold change is -0.022.

How did the log2 fold change turn out when DDX46 (UniProt Q7L014) was run?
Its log2 fold change is 0.026.

Which log2 fold change does the source give for CYP51A1 (UniProt Q16850) here?
Its log2 fold change is 0.07.

Which log2 fold change does the source give for DCTN1 isoform 4 (UniProt Q14203) here?
The log2 fold change was 0.07.

With CWC27 (UniProt Q6UX04) as the target, how does the log2 fold change read?
The log2 fold change was -0.007.

DNAJC19 (UniProt Q96DA6) was tested. Which log2 fold change did it give?
The log2 fold change was -0.006.

How did the log2 fold change turn out when DUS2 (UniProt Q9NX74) was run?
Its log2 fold change is 0.044.

How did the log2 fold change turn out when ECH1 (UniProt Q13011) was run?
Its log2 fold change is -0.033.

With DBT (UniProt P11182) as the target, how does the log2 fold change read?
The log2 fold change was 0.023.

With FAAP100 (UniProt Q0VG06) as the target, how does the log2 fold change read?
Its log2 fold change is -0.05.

How did the log2 fold change turn out when FAM207A (UniProt Q9NSI2) was run?
The log2 fold change was 0.088.

EEF1D isoform 2 (UniProt P29692) was tested. Which log2 fold change did it give?
Its log2 fold change is 0.029.

For DNAH11 (UniProt Q96DT5), which log2 fold change is on record?
The log2 fold change was 0.041.

Which log2 fold change does the source give for DAB2 (UniProt P98082) here?
The log2 fold change was 0.138.

For DYNC1LI2 (UniProt O43237), which log2 fold change is on record?
Its log2 fold change is 0.07.

With DNAJC7 (UniProt Q99615) as the target, how does the log2 fold change read?
Its log2 fold change is 0.023.

DLD (UniProt P09622) was tested. Which log2 fold change did it give?
The log2 fold change was -0.029.

With DCAF10 (UniProt Q5QP82) as the target, how does the log2 fold change read?
Its log2 fold change is 0.026.

With DCAF6 isoform 3 (UniProt Q58WW2) as the target, how does the log2 fold change read?
The log2 fold change was 0.023.

For FAM122A (UniProt Q96E09), which log2 fold change is on record?
The log2 fold change was 0.016.

For FAM83D (UniProt Q9H4H8), which log2 fold change is on record?
Its log2 fold change is -0.062.

DNAJB1 (UniProt P25685) was tested. Which log2 fold change did it give?
Its log2 fold change is -0.065.

For DNTTIP2 (UniProt Q5QJE6), which log2 fold change is on record?
Its log2 fold change is 0.046.

CTSL (UniProt P07711) was tested. Which log2 fold change did it give?
Its log2 fold change is 0.098.

How did the log2 fold change turn out when CTSV (UniProt O60911) was run?
The log2 fold change was 0.14.

Which log2 fold change does the source give for EDC3 (UniProt Q96F86) here?
The log2 fold change was 0.019.

EIF3J (UniProt O75822) was tested. Which log2 fold change did it give?
Its log2 fold change is -0.079.

compound: CC(C)N(C[C@H]1O[C@@H](n2cnc3c(N)ncnc32)[C@H](O)[C@@H]1O)[C@H]1C[C@@H](CCc2nc3cc(C(C)(C)C)ccc3[nH]2)C1 [pinometostat]; assay: as above
In short: as §1

EOGT (UniProt Q5NDL2) was tested. Which log2 fold change did it give?
The log2 fold change was 0.075.

For CUEDC2 (UniProt Q9H467), which log2 fold change is on record?
The log2 fold change was -0.001.

With DDX5 (UniProt P17844) as the target, how does the log2 fold change read?
The log2 fold change was 0.017.

EIF4E2 (UniProt O60573) was tested. Which log2 fold change did it give?
Its log2 fold change is 0.043.

With ERLIN1 (UniProt O75477) as the target, how does the log2 fold change read?
The log2 fold change was 0.098.

How did the log2 fold change turn out when EEF1AKNMT (UniProt Q8N6R0) was run?
The log2 fold change was 0.354 (active).

With EIF4A1 (UniProt P60842) as the target, how does the log2 fold change read?
Its log2 fold change is 0.016.

For DCTPP1 (UniProt Q9H773), which log2 fold change is on record?
Its log2 fold change is -0.067.

For DNAJB12 (UniProt Q9NXW2), which log2 fold change is on record?
The log2 fold change was 0.021.

For DDX4 (UniProt Q9NQI0), which log2 fold change is on record?
The log2 fold change was 0.24.

Which log2 fold change does the source give for EXOC2 (UniProt Q96KP1) here?
The log2 fold change was 0.172.

How did the log2 fold change turn out when DMAC1 (UniProt Q96GE9) was run?
Its log2 fold change is -0.002.

EEA1 (UniProt Q15075) was tested. Which log2 fold change did it give?
Its log2 fold change is -0.041.

How did the log2 fold change turn out when DDX46 (UniProt Q7L014) was run?
The log2 fold change was -0.066.

CYP51A1 (UniProt Q16850) was tested. Which log2 fold change did it give?
The log2 fold change was 0.045.

How did the log2 fold change turn out when DCTN1 isoform 4 (UniProt Q14203) was run?
The log2 fold change was 0.138.

Which log2 fold change does the source give for CWC27 (UniProt Q6UX04) here?
The log2 fold change was -0.023.

With DNAJC19 (UniProt Q96DA6) as the target, how does the log2 fold change read?
The log2 fold change was -0.013.

How did the log2 fold change turn out when DUS2 (UniProt Q9NX74) was run?
The log2 fold change was -0.001.

For ECH1 (UniProt Q13011), which log2 fold change is on record?
The log2 fold change was 0.003.

Which log2 fold change does the source give for DBT (UniProt P11182) here?
The log2 fold change was 0.002.

Which log2 fold change does the source give for FAAP100 (UniProt Q0VG06) here?
The log2 fold change was 0.013.

Which log2 fold change does the source give for FAM207A (UniProt Q9NSI2) here?
The log2 fold change was 0.024.

Which log2 fold change does the source give for EEF1D isoform 2 (UniProt P29692) here?
The log2 fold change was 0.065.

With DNAH11 (UniProt Q96DT5) as the target, how does the log2 fold change read?
The log2 fold change was -0.019.

For DAB2 (UniProt P98082), which log2 fold change is on record?
The log2 fold change was 0.049.

For DYNC1LI2 (UniProt O43237), which log2 fold change is on record?
The log2 fold change was 0.146.

With DNAJC7 (UniProt Q99615) as the target, how does the log2 fold change read?
Its log2 fold change is -0.034.

Which log2 fold change does the source give for DLD (UniProt P09622) here?
The log2 fold change was 0.001.

Which log2 fold change does the source give for DCAF10 (UniProt Q5QP82) here?
Its log2 fold change is -0.016.

Which log2 fold change does the source give for DCAF6 isoform 3 (UniProt Q58WW2) here?
Its log2 fold change is -0.004.

Which log2 fold change does the source give for FAM122A (UniProt Q96E09) here?
Its log2 fold change is -0.008.

FAM83D (UniProt Q9H4H8) was tested. Which log2 fold change did it give?
Its log2 fold change is 0.041.

DNAJB1 (UniProt P25685) was tested. Which log2 fold change did it give?
Its log2 fold change is -0.086.

How did the log2 fold change turn out when DNTTIP2 (UniProt Q5QJE6) was run?
Its log2 fold change is 0.266.

CTSL (UniProt P07711) was tested. Which log2 fold change did it give?
Its log2 fold change is -0.006.

With CTSV (UniProt O60911) as the target, how does the log2 fold change read?
Its log2 fold change is 0.011.

With EDC3 (UniProt Q96F86) as the target, how does the log2 fold change read?
Its log2 fold change is 0.011.

EIF3J (UniProt O75822) was tested. Which log2 fold change did it give?
The log2 fold change was -0.007.
